Results reported in PubChem BioAssay (Tox21).
Inconclusive results are not listed. Active and inactive are the calls of the source. Unless noted, the call rests on the fitted dose curve; in most records, active means well fitted curve in the direction sought with a large enough effect in the repeat runs; inconclusive means weak or mixed curves; inactive means no such curve, though single readings can be large; an effect the other way counts as inactive or inconclusive.

What was measured:
[1] = qHTS assay for small molecule agonists of the p53 signaling pathway - cell viability (AID 651633; calls by dose curve;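 further: p53RE-bla HCT reporter cells with a stable beta-lactamase p53 reporter; series mostly up to about 83 µM; nearly all actives have a fitted effect of over 30% in size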)
Method in brief: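 p53RE-bla cells were treated with compound for 16 hours at 37 C. Cytotoxicity was then measured as CellTiter-Glo luminescence after 30 min at room temperature.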

[2] = qHTS assay for small molecules that induce genotoxicity in human embryonic kidney cells expressing luciferase-tagged ATAD5 - cell viability (AID 651634; calls by dose curve; further: nearly all actives have a fitted effect of over 25% in size)
Method in brief: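 After 15.5 hr incubation with compound at 37C, 5% CO2, HEK293T ATAD5-luciferase cells received CellTiter-Fluor reagent; fluorescence intensity was quantified following 30 min at 37C.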

[3] = qHTS assay for small molecule disruptors of the mitochondrial membrane potential - cell viability (AID 720634; calls by dose curve;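 further: human HepG2 liver cancer cells; series mostly up to about 83 µM; nearly all actives have a fitted effect of over 20% in size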)
Method in brief: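 ATP-based luminescent viability readout (CellTiter-Glo, 30 min, room temperature) in HepG2 cells multiplexed with the m-MPI membrane potential dye; compound exposure lasted 1 hr at 37 C.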

[4] = qHTS assay for small molecule disruptors of the mitochondrial membrane potential (AID 720635)
Method in brief: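 HepG2 cells exposed to compound 1 hr at 37C, then Mito-MPS dye 30 min. Ratio read of aggregate (540/590 nm) versus monomer (490/535 nm) fluorescence.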

[5] = qHTS assay to test for compound auto fluorescence at 590 nm (red) in HepG2 cells (AID 720674)
Method in brief: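 Fluorescence at 590 nm emission following 540 nm excitation was recorded from HepG2 wells one hour after compound transfer, with DMSO-only wells as vehicle and Rose Bengal sodium equivalency as the scale.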

[6] = qHTS assay to test for compound auto fluorescence at 535 nm (green) in HepG2 cells (AID 720675)
[7] = qHTS assay to test for compound auto fluorescence at 460 nm (blue) in HEK293 cells (AID 720678)
Method in brief: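 HEK293 cells (2,000 per well, medium with 10% dialyzed FBS) attached for 4-5 hr at 37C, then received compound and stood overnight at 37C, 5% CO2. Blue fluorescence was read at Ex/Em 405/460 nm and expressed relative to triamterene.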

[8] = qHTS assay to test for compound auto fluorescence at 590 nm (red) in HEK293 cells (AID 720679)
Method in brief: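 HEK293 cells (2,000/well, medium with 10% dialyzed FBS) attached for 4-5 hr at 37C, received 23 nL compound and were incubated overnight at 37C, 5% CO2. Red fluorescence was then read at 540/590nm Ex/Em, referenced to Rose Bengal sodium.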

[9] = qHTS assay to test for compound auto fluorescence at 535 nm (green) in HEK293 cells (AID 720680)
[10] = qHTS assay to test for compound auto fluorescence at 460 nm (blue) in HEK293 cell free culture (AID 720681)
Method in brief: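 Compounds were added to cell-free DMEM with 10% FBS and fluorescence read directly. The blue channel used 405 nm excitation and 460 nm emission, with triamterene as the reference fluorophore.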

[11] = qHTS assay to test for compound auto fluorescence at 535 nm (green) in HEK293 cell free culture (AID 720682)
Method in brief: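 Green-label autofluorescence (485 nm excitation, 535 nm emission) measured on compound added to cell-free culture medium (DMEM, 10% FBS). Output is expressed relative to fluorescein.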

[12] = qHTS assay to test for compound auto fluorescence at 590 nm (red) in HEK293 cell free culture (AID 720683)
Method in brief: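 Cell-free wells of DMEM with 10% FBS received compound, and intrinsic fluorescence was read at excitation/emission 540/590 nm. Values expressed as equivalence to Rose Bengal sodium.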

[13] = qHTS assay to test for compound auto fluorescence at 590 nm (red) in HepG2 cell free culture (AID 720684)
Method in brief: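 Auto fluorescence equivalency versus Rose Bengal sodium, red channel Ex/Em 540/590 nm; compounds in cell-free MEM/10% FBS; DMSO vehicle control.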

[14] = qHTS assay to test for compound auto fluorescence at 460 nm (blue) in HepG2 cell free culture (AID 720685)
Method in brief: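 Cell-free plates of MEM plus 10% FBS received 23 nL compound or DMSO vehicle; blue-channel (405/460 nm) intensity scored against triamterene as reference fluorophore.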

[15] = qHTS assay to test for compound auto fluorescence at 535 nm (green) in HepG2 cell free culture (AID 720686)
[16] = qHTS assay to test for compound auto fluorescence at 460 nm (blue) in HepG2 cells (AID 720687)
Method in brief: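 HepG2 cells in MEM with 10% FBS, attached overnight at 37 C, were exposed to compound or DMSO for 1 hr at 37 C, 5% CO2. Blue fluorescence was read at 405/460 nm, with triamterene as reference fluorophore.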

[17] = qHTS assay for small molecule agonists of the p53 signaling pathway (AID 651631; calls by dose curve; further: nearly all actives have a fitted effect of over 15% in size)
Method in brief: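 HCT-116 cells carrying a beta-lactamase reporter under p53 response elements were dosed with compound for 16 h at 37 °C. LiveBLAzer B/G FRET substrate was then added for 2 h at room temperature, and fluorescence intensity was read to detect pathway agonism.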

Measured: Potency

O=NO
inactive: [1] | [2] | [3] | [4] | [5] | [6] | [7] | [8] | [9] | [10] | [11] | [12] | [13] | [14] | [15] | [16]

O=S(=O)(O)NC1CCCCC1
inactive: [2] | [3] | [5] | [6] | [7] | [8] | [9] | [10] | [11] | [12] | [13] | [14]

C/C=C/c1ccc(OC)cc1
inactive: [1] | [2] | [3] | [5] | [6] | [7] | [8] | [9] | [10] | [11] | [12] | [13] | [14] | [15]

Cn1c(=O)c2[nH]cnc2n(C)c1=O
inactive: [17] | [1] | [3] | [5] | [6] | [7] | [8] | [9] | [10] | [11] | [12] | [13] | [14] | [15]

O=C(O)c1cccnc1
inactive: [2] | [3] | [4] | [5] | [6] | [7] | [8] | [9] | [10] | [11] | [12] | [13] | [14] | [15] | [16]
